Assay results: the supplement of paper PMC10849652
Of roughly 7,900 targets only a part is listed; those with a hit were picked by preference. About 0.6% of all pairs of compound and target were hits. Values without a mark were called inactive.

Legend:
Experiment in all cases: log2 fold change, soluble protein after heating vs DMSO (PISA); higher = thermal stabilisation; K562 cells, 10 uM, 30 min; active = over 0.2 and 3.5 SD of the protein, either way, in both replicates (recomputed)
[1] = compound: C1COCCN1CCN2C3=CC=CC=C3N=C2NC(=O)C4=CC(=CC=C4)[N+](=O)[O-] [IRAK-1-4 Inhibitor I]
Outline: (§1)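 Thermal stability values are relative to control samples and come from duplicates. They are expressed as log2 fold changes. For measurement, K562 cells (2×10^6 cells/mL) received 10 μM compound for 30 min, and aliquots were heated for 3 min over 48°C-58°C, pooled, and extracted at 4°C in PBS with 0.5% NP-40. Soluble protein, the supernatant after 21,000xg for 90 min, was quantified by TMTpro 16plex LC-MS/MS with equalised channel sums.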

[2] = compound: C=CC(=O)N1CCC[C@@H](n2nc(-c3ccc(Oc4ccccc4)cc3)c3c(N)ncnc32)C1 [ibrutinib]
Outline: as §1

[3] = compound: CC(=O)c1cnc2ccc(-c3cc(Cl)c(O)c(Cl)c3)nc2c1N[C@H]1CC[C@H](CN(C)C)CC1
Outline: as §1

[4] = compound: CC(C)(C)Cn1c(N)nc2ccc(-c3[nH]c(C(C)(C)C)nc3-c3ccc(F)cc3)nc21 [ralimetinib]
Outline: as §1

[5] = compound: CC(C)(O)CC(=O)NCCn1ccc2ncnc(Nc3ccc(Oc4cccc(C(F)(F)F)c4)c(Cl)c3)c21
Outline: as §1

[6] = compound: CC(C)C1=C2N=C(C=C(N2N=C1)NCC3=CC=CC=C3)NCCCCCCN
Outline: as §1

[7] = compound: CC(C)C[C@@H](C=O)NC(=O)[C@H](CC(C)C)NC(=O)[C@H](CC(C)C)NC(=O)OCc1ccccc1
Outline: as §1

[8] = compound: CC(C)N(C[C@H]1O[C@@H](n2cnc3c(N)ncnc32)[C@H](O)[C@@H]1O)[C@H]1C[C@@H](CCc2nc3cc(C(C)(C)C)ccc3[nH]2)C1 [pinometostat]
Outline: as §1

[9] = compound: CC1=C(C(CC(=O)N1)C2=CC=C(C=C2)C(F)(F)F)C(=O)NC3=C(C=C4C(=C3)C=NN4)F
Outline: as §1

[10] = compound: CC1=C(C2=C(C=C1)C(=O)C3=CC=CC=C3N2CCCN)C
Outline: as §1

WNK1 isoform 7 (UniProt Q9H4A3)
log2 fold change [1]: 0.015
log2 fold change [2]: 0.01
log2 fold change [3]: -0.213
log2 fold change [4]: -0.045
log2 fold change [5]: 0.017
log2 fold change [6]: -0.005
log2 fold change [7]: 0.476 (active)
log2 fold change [8]: 0.004
log2 fold change [9]: -0.011
log2 fold change [10]: 0.027

WARS2 (UniProt Q9UGM6)
log2 fold change [1]: -0.016
log2 fold change [2]: -0.075
log2 fold change [3]: -0.031
log2 fold change [4]: -0.017
log2 fold change [5]: -0.144
log2 fold change [6]: -0.204
log2 fold change [7]: 0.016
log2 fold change [8]: -0.053
log2 fold change [9]: -0.026
log2 fold change [10]: -0.004

TUBAL3 (UniProt A6NHL2)
log2 fold change [1]: -0.046
log2 fold change [2]: -0.005
log2 fold change [3]: -0.039
log2 fold change [4]: -0.044
log2 fold change [5]: -0.047
log2 fold change [6]: 0.003
log2 fold change [7]: -0.102
log2 fold change [8]: -0.108
log2 fold change [9]: 0.11
log2 fold change [10]: -0.094

VWA3B isoform 6 (UniProt Q502W6)
log2 fold change [1]: 0.043
log2 fold change [2]: -0.069
log2 fold change [3]: 0.013
log2 fold change [4]: -0.031
log2 fold change [5]: 0
log2 fold change [6]: -0.407
log2 fold change [7]: -0.256
log2 fold change [8]: 0.079
log2 fold change [9]: 0.257
log2 fold change [10]: 0.089

TOE1 (UniProt Q96GM8)
log2 fold change [1]: -0.15
log2 fold change [2]: -0.031
log2 fold change [3]: 0.089
log2 fold change [4]: 0.012
log2 fold change [5]: 0.005
log2 fold change [6]: 0.042
log2 fold change [7]: 0.09
log2 fold change [8]: 0.077
log2 fold change [9]: -0.067
log2 fold change [10]: -0.228

TXN2 (UniProt Q99757)
log2 fold change [1]: 0.081
log2 fold change [2]: 0.021
log2 fold change [3]: 0.072
log2 fold change [4]: -0.093
log2 fold change [5]: 0.079
log2 fold change [6]: 0.086
log2 fold change [7]: -0.029
log2 fold change [8]: -0.048
log2 fold change [9]: 0.086
log2 fold change [10]: 0.041

WDR18 (UniProt Q9BV38)
log2 fold change [1]: -0.005
log2 fold change [2]: -0.03
log2 fold change [3]: -0.007
log2 fold change [4]: 0.064
log2 fold change [5]: 0.025
log2 fold change [6]: 0.008
log2 fold change [7]: -0.102
log2 fold change [8]: 0.028
log2 fold change [9]: 0.011
log2 fold change [10]: -0.962 (active)

UFM1 (UniProt P61960)
Chain of UniProt P61960 (P61960 whole entry, looked up): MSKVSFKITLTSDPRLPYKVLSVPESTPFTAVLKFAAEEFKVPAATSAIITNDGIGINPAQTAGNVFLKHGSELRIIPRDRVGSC
log2 fold change [1]: 0.219
log2 fold change [2]: 0.026
log2 fold change [3]: 0.003
log2 fold change [4]: 0
log2 fold change [5]: -0.117
log2 fold change [6]: 0.06
log2 fold change [7]: 0.055
log2 fold change [8]: 0.013
log2 fold change [9]: -0.057
log2 fold change [10]: 0.133

USP25 isoform 3 (UniProt Q9UHP3)
Chain of UniProt Q9UHP3 (Q9UHP3 whole entry, looked up): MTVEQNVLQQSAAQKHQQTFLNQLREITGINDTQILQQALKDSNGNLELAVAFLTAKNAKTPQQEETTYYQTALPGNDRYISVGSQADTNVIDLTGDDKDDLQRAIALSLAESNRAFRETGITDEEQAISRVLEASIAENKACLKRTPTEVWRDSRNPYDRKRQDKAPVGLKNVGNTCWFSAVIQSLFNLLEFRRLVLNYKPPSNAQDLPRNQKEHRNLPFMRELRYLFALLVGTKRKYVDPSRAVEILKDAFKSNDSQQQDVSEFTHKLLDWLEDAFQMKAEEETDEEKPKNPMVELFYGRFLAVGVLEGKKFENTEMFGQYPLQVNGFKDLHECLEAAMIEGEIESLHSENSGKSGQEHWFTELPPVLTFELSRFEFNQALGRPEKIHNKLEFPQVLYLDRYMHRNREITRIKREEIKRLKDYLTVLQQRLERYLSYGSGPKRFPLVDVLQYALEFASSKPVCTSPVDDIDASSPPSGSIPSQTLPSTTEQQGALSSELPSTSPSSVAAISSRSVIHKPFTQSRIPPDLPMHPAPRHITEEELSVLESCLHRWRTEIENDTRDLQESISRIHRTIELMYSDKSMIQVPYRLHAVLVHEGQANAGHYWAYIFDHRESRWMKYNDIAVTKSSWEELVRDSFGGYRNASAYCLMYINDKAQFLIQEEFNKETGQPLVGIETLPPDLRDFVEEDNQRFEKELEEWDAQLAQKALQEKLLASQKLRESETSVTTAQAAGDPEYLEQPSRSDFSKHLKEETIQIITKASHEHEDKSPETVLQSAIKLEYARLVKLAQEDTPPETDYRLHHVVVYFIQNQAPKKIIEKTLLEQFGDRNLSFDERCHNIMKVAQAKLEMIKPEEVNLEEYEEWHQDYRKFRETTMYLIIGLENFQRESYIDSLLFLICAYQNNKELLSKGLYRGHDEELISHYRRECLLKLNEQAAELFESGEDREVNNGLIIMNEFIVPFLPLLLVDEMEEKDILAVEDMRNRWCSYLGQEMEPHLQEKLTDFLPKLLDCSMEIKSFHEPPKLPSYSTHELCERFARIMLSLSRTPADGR
log2 fold change [1]: 0.002
log2 fold change [2]: -0.002
log2 fold change [3]: -0.019
log2 fold change [4]: -0.027
log2 fold change [5]: 0.015
log2 fold change [6]: 0.001
log2 fold change [7]: 0.052
log2 fold change [8]: 0.001
log2 fold change [9]: 0.043
log2 fold change [10]: 0.002

TMEM161B (UniProt Q8NDZ6)
log2 fold change [1]: 0.06
log2 fold change [2]: -0.039
log2 fold change [3]: 0.008
log2 fold change [4]: -0.097
log2 fold change [5]: -0.227 (active)
log2 fold change [6]: -0.052
log2 fold change [7]: 0.015
log2 fold change [8]: -0.002
log2 fold change [9]: -0.031
log2 fold change [10]: 0.022

UHRF1BP1L (UniProt A0JNW5)
log2 fold change [1]: 0.018
log2 fold change [2]: -0.051
log2 fold change [3]: -0.076
log2 fold change [4]: -0.009
log2 fold change [5]: 0.193
log2 fold change [6]: 0.242 (active)
log2 fold change [7]: -0.004
log2 fold change [8]: 0.03
log2 fold change [9]: -0.027
log2 fold change [10]: -0.019

XPO6 (UniProt Q96QU8)
log2 fold change [1]: -0.131
log2 fold change [2]: 0.246
log2 fold change [3]: -0.038
log2 fold change [4]: 0.083
log2 fold change [5]: 0.434 (active)
log2 fold change [6]: -0.189
log2 fold change [7]: -0.023
log2 fold change [8]: 0.646 (active)
log2 fold change [9]: -0.08
log2 fold change [10]: 0.067

WASHC2C, A0A096LPC5
log2 fold change [1]: 0.01
log2 fold change [2]: -0.005
log2 fold change [3]: -0.159
log2 fold change [4]: -0.035
log2 fold change [5]: 0.085
log2 fold change [6]: -0.214
log2 fold change [7]: 0.057
log2 fold change [8]: 0.008
log2 fold change [9]: -0.033
log2 fold change [10]: -0.125

TTC38 (UniProt Q5R3I4)
log2 fold change [1]: 0.129
log2 fold change [2]: -0.048
log2 fold change [3]: 0.023
log2 fold change [4]: 0.017
log2 fold change [5]: -0.204
log2 fold change [6]: -0.06
log2 fold change [7]: -0.195
log2 fold change [8]: 0.027
log2 fold change [9]: -0.081
log2 fold change [10]: 0.801 (active)

TTC33 (UniProt Q6PID6)
Chain of UniProt Q6PID6 (Q6PID6 whole entry, looked up): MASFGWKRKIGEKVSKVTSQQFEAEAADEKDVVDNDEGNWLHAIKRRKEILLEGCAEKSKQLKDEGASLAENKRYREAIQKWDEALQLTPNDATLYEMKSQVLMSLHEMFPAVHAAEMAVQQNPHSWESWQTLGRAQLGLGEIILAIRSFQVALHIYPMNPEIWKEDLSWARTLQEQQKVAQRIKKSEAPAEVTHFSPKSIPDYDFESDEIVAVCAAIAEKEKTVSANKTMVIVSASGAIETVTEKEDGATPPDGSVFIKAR
log2 fold change [1]: 0.059
log2 fold change [2]: 0.058
log2 fold change [3]: -0.121
log2 fold change [4]: 0.009
log2 fold change [5]: -0.023
log2 fold change [6]: -0.075
log2 fold change [7]: 0.139
log2 fold change [8]: 0.111

UBA6
log2 fold change [1]: -0.038
log2 fold change [2]: -0.01
log2 fold change [3]: -0.009
log2 fold change [4]: -0.002
log2 fold change [5]: -0.012
log2 fold change [6]: -0.044
log2 fold change [7]: -0.025
log2 fold change [8]: 0.004
log2 fold change [9]: -0.044
log2 fold change [10]: 0.106

UBE4A isoform 2 (UniProt Q14139)
log2 fold change [1]: -0.114
log2 fold change [2]: -0.125
log2 fold change [3]: -0.017
log2 fold change [4]: 0.02
log2 fold change [5]: -0.032
log2 fold change [6]: -0.376 (active)
log2 fold change [7]: 0.096
log2 fold change [8]: 0.093
log2 fold change [9]: 0.098
log2 fold change [10]: 0.041

WDR61 (UniProt Q9GZS3)
log2 fold change [1]: 0.037
log2 fold change [2]: -0.015
log2 fold change [3]: -0.057
log2 fold change [4]: -0.049
log2 fold change [5]: 0.008
log2 fold change [6]: -0.016
log2 fold change [7]: -0.009
log2 fold change [8]: 0.028
log2 fold change [9]: 0.013
log2 fold change [10]: 0.004

VPS18 (UniProt Q9P253)
Chain of UniProt Q9P253 (Q9P253 whole entry, looked up): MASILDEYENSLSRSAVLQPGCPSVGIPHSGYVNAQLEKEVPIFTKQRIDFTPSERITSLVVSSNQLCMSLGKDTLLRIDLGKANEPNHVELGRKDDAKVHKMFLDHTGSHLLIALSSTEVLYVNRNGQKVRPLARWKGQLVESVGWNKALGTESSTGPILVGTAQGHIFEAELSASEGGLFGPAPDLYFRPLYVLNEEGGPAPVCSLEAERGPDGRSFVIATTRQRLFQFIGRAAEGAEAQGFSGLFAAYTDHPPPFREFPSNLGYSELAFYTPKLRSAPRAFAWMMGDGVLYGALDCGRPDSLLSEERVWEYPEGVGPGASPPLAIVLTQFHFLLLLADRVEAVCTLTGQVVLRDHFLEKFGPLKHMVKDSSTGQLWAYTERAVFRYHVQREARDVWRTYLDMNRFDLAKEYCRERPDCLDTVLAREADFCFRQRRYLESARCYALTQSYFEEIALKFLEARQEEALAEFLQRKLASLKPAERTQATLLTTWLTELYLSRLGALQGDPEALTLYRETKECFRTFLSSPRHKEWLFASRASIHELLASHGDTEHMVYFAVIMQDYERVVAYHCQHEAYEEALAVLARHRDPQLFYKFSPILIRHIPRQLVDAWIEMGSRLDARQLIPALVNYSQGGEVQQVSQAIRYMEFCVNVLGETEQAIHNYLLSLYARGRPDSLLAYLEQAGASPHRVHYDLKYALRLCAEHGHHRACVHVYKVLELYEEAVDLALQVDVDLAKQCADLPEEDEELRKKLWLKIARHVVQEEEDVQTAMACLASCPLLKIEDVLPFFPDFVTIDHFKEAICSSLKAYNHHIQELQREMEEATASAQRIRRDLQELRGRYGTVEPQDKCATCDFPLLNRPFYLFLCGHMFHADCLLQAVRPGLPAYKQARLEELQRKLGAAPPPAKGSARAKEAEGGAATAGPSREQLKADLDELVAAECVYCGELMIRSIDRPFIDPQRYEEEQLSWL
log2 fold change [1]: -0.02
log2 fold change [2]: -0.029
log2 fold change [3]: -0.029
log2 fold change [4]: -0.037
log2 fold change [5]: -0.024
log2 fold change [6]: -0.319
log2 fold change [7]: 0.053
log2 fold change [8]: 0.055
log2 fold change [9]: -0.019
log2 fold change [10]: 0.059

UGDH (UniProt O60701)
Chain of UniProt O60701 (O60701 whole entry, looked up): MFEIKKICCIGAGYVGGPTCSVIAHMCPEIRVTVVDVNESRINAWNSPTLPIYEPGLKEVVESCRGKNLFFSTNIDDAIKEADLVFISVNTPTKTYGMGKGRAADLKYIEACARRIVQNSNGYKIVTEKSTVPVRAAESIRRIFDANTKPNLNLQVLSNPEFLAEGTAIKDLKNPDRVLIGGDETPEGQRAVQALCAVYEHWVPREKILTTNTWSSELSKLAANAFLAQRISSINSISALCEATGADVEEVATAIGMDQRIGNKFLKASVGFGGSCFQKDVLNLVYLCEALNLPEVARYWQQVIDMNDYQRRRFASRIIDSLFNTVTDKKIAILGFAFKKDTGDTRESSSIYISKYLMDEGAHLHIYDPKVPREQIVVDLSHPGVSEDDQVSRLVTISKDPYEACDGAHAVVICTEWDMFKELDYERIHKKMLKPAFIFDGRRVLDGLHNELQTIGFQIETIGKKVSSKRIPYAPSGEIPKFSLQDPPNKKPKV
log2 fold change [1]: -0.019
log2 fold change [2]: 0.03
log2 fold change [3]: -0.616 (active)
log2 fold change [4]: -0.046
log2 fold change [5]: -0.038
log2 fold change [6]: 0.017
log2 fold change [7]: -0.043
log2 fold change [8]: -0.105
log2 fold change [9]: 0.004
log2 fold change [10]: 0.078

TMTC3 (UniProt Q6ZXV5)
log2 fold change [1]: 0.007
log2 fold change [2]: -0.033
log2 fold change [3]: -0.007
log2 fold change [4]: 0
log2 fold change [5]: 0.022
log2 fold change [6]: -0.218
log2 fold change [7]: 0.028
log2 fold change [8]: -0.019
log2 fold change [9]: -0.008
log2 fold change [10]: 0.018

UBE4B isoform 4 (UniProt O95155)
log2 fold change [1]: 0.008
log2 fold change [2]: -0.031
log2 fold change [3]: 0.006
log2 fold change [4]: 0.057
log2 fold change [5]: -0.117
log2 fold change [6]: -0.041
log2 fold change [7]: 0.047
log2 fold change [8]: 0
log2 fold change [9]: 0.004
log2 fold change [10]: -0.005

TMEM173 (UniProt Q86WV6)
log2 fold change [1]: 0.018
log2 fold change [2]: -0.105
log2 fold change [3]: 0.009
log2 fold change [4]: 0.067
log2 fold change [5]: -0.047
log2 fold change [6]: -0.006
log2 fold change [7]: 0.005
log2 fold change [8]: 0.012
log2 fold change [9]: 0.009
log2 fold change [10]: 0.088

TNFRSF10A (UniProt O00220)
Chain of UniProt O00220 (O00220 whole entry, looked up): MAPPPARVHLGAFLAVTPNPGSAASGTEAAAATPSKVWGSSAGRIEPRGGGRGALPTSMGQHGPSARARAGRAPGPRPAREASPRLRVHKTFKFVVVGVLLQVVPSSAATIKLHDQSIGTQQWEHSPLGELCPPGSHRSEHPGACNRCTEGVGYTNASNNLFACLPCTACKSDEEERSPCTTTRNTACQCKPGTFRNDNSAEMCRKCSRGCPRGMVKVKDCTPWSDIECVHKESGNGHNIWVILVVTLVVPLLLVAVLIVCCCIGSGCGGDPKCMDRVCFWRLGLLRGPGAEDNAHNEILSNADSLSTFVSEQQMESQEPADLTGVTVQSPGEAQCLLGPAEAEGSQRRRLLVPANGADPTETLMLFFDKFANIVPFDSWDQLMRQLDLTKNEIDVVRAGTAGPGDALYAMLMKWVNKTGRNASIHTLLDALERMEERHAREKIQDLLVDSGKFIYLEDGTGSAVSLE
log2 fold change [1]: 0.002
log2 fold change [2]: 0.034
log2 fold change [3]: -0.064
log2 fold change [4]: -0.072
log2 fold change [5]: -0.073
log2 fold change [6]: 0.043
log2 fold change [7]: 0.078
log2 fold change [8]: -0.002
log2 fold change [9]: -0.003
log2 fold change [10]: 0.021

U2AF1 isoform 2 (UniProt Q01081)
log2 fold change [1]: -0.133
log2 fold change [2]: 0.073
log2 fold change [3]: -0.519 (active)
log2 fold change [4]: 0
log2 fold change [5]: 0.042
log2 fold change [6]: -0.083
log2 fold change [7]: 0.022
log2 fold change [8]: -0.04
log2 fold change [9]: -0.062
log2 fold change [10]: 0.169

VPS37A (UniProt Q8NEZ2)
Chain of UniProt Q8NEZ2 (Q8NEZ2 whole entry, looked up): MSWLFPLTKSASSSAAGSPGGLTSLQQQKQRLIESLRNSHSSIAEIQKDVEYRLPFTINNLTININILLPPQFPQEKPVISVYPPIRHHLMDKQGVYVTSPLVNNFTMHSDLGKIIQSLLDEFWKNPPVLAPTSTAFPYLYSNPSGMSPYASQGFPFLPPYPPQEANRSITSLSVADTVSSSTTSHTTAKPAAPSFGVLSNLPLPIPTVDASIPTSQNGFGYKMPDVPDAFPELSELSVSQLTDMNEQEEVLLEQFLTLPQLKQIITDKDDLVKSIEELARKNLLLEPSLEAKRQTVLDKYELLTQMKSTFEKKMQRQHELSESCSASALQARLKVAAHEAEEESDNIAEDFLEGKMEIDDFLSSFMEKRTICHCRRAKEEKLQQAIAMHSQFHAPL
log2 fold change [1]: 0.045
log2 fold change [2]: -0.011
log2 fold change [3]: -0.07
log2 fold change [4]: 0.053
log2 fold change [5]: -0.025
log2 fold change [6]: -0.143
log2 fold change [7]: 0.094
log2 fold change [8]: 0.045
log2 fold change [9]: -0.047
log2 fold change [10]: -0.066

TRMT10C (UniProt Q7L0Y3)
log2 fold change [1]: 0.029
log2 fold change [2]: 0.011
log2 fold change [3]: -0.07
log2 fold change [4]: -0.06
log2 fold change [5]: -0.055
log2 fold change [6]: 0.012
log2 fold change [7]: 0.005
log2 fold change [8]: -0.021
log2 fold change [9]: 0.016
log2 fold change [10]: 0.014

VPS35L (UniProt Q7Z3J2)
log2 fold change [1]: -0.012
log2 fold change [2]: -0.006
log2 fold change [3]: -0.028
log2 fold change [4]: 0.05
log2 fold change [5]: -0.097
log2 fold change [6]: -0.046
log2 fold change [7]: 0.036
log2 fold change [8]: 0.043
log2 fold change [9]: -0.013
log2 fold change [10]: 0.024

WDR41 (UniProt Q9HAD4)
log2 fold change [1]: -0.024
log2 fold change [2]: -0.022
log2 fold change [3]: -0.023
log2 fold change [4]: -0.036
log2 fold change [5]: -0.077
log2 fold change [6]: -0.271 (active)
log2 fold change [7]: -0.026
log2 fold change [8]: 0.012
log2 fold change [9]: 0.127
log2 fold change [10]: -0.001

WASHC5 (UniProt Q12768)
Chain of UniProt Q12768 (Q12768 whole entry, looked up): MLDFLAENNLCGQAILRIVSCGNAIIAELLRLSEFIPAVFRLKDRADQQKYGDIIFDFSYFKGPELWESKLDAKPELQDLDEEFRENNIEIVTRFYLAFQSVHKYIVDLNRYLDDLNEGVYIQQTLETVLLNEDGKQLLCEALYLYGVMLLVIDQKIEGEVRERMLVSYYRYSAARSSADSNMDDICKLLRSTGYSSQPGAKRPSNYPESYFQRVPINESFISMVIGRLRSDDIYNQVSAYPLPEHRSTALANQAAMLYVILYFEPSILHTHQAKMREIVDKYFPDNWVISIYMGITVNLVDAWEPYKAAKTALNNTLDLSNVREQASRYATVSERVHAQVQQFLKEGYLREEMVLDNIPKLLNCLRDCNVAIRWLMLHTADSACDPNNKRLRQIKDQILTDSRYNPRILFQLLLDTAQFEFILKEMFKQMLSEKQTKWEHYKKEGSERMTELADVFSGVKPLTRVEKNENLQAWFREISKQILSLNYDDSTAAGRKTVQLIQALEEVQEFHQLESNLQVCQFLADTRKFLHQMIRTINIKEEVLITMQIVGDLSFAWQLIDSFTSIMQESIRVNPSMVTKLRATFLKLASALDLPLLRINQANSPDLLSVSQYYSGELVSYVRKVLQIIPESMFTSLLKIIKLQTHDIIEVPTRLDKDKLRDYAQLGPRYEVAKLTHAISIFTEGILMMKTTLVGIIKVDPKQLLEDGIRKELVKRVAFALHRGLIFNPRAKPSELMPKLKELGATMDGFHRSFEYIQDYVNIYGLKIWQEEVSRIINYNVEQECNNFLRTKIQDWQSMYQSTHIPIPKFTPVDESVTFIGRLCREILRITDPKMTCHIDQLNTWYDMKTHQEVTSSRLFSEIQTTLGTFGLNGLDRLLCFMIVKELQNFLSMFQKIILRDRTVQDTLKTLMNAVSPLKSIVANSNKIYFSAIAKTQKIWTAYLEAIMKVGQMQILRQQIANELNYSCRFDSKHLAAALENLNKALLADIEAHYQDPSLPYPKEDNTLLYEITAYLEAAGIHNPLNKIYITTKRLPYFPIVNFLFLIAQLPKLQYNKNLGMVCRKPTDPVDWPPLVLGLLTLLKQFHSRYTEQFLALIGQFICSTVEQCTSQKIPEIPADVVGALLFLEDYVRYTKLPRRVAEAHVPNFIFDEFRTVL
log2 fold change [1]: -0.042
log2 fold change [2]: 0.007
log2 fold change [3]: -0.024
log2 fold change [4]: 0.072
log2 fold change [5]: -0.116
log2 fold change [6]: -0.277 (active)
log2 fold change [7]: 0.003
log2 fold change [8]: 0.067
log2 fold change [9]: -0.049
log2 fold change [10]: -0.014
